# According to PubChem BioAssay AID2326 (National Center for Advancing Translational Sciences (NCATS), 2010):
# Hit rate of the full screen: of about 270,000 compounds, about 1,100 (0.41%) were called active. About 3% were inconclusive and are not listed. The sample holds actives, similar compounds and a random draw of the others, so the mix is not that of the screen. Values without a mark were called inactive. The call rests on the fitted dose curve.
# Assay: qHTS Assay for Inhibitors of Influenza NS1 Protein Function; further: actives are rising curves; nearly all actives have a fitted effect of over 50% in size
# Details: series mostly up to 46.1 µM; activity, positive = more growth: at the top concentration
# Text: NIH Chemical Genomics Center [NCGC]
# NIH Molecular Libraries Probe Centers Network [MLPCN]
# Assay Submitter (PI): Daniel Engel
# Influenza is a world-wide public health problem and emerging forms of the virus have the potential to cause a pandemic of equal or greater magnitude to the outbreaks recorded in 1918, 1957 or 1968. Vaccine development is proceeding and there also exist two classes of anti-influenza compounds. However these therapeutic modalities are neither fully effective nor widely enough available to fulfill global needs. In addition their potential usefulness against newly emergent strains is not known. Efforts are needed to develop novel agents against influenza virus, including broad-spectrum agents. Identification of small molecules that inhibit NS1 function either directly or by interfering with specific cellular pathways may be a key to increasing our defense against the virus.
# We have miniaturized and optimized a cell based assay in which NS1 from influenza A is expressed in the budding yeast S. cerevisiae. NS1 is a multi-functional protein that counters the host innate immune response and facilitates viral versus cellular gene expression. Expression of NS1 causes a pronounced slow growth phenotype in yeast due to its intrinsic molecular activities. Small molecules that suppress the slow growth phenotype can be identified by a straightforward growth recovery assay using optical density (OD) as the measurement. The same yeast strain not expressing NS1 was used as positive control in the yeast growth recovery assay.
# The yeast S. cerevisiae control and NS1 expressing cells were kindly supplied by laboratory of Dr. Daniel Engel, University of Virginia. Yeast starter cultures were stored in single use aliquots at -80C.
# 1. Yeast culture medium per liter: 1.2 g Yeast Nitrogen Base (w/out amino acids and Ammonium Sulphate), 5.0g Ammonium Sulphate, 0.77g -URA DO (drop-out) Supplement, adjust pH to 6.0. Adjust to 2% glucose prior to inoculating with yeast.
# 2. Yeast assay medium: 1.2 g Yeast Nitrogen Base (w/out amino acids and Ammonium Sulphate), 5.0g Ammonium Sulphate, 0.77g -URA DO (drop-out) Supplement, adjust pH to 6.0. Adjust to 2% D-galactose prior to inoculating with yeast.
# 1. Inoculate 100 mls of yeast culture medium with 1 ml of frozen yeast aliquote. Incubate overnight at 30C, 250RPM.
# 2. Harvest overnight culture at 4000 RPM and wash pellet with 15 mls H2O 3x.
# 3. Re-suspend washed pellet in 10 mls of yeast assay medium.
# 4. Prepare a 1:100 dilution of re-suspended culture in yeast assay medium.
# 5. Dispense 3.5 ul per well of reagents in step 4 in columns 2-48 in a black clear bottom 1536 well plate.
# 6. Dispense 3.5 ul per well of yeast assay medium in column 1 only.
# 7. Transfer 23 nl of compound per well.
# 8. Dispense 3.5 ul per well of yeast assay medium in columns 1-48.
# 9. Read plate using Viewlux protocol for optical density 600 (OD600) using excitation filter 600nm.
# Potency means the concentration at half of the fitted maximal effect.
SMILES,"activity, positive = more growth [%]",Potency
O=C1c2cccc(OCC(=O)N3N=C(c4cccs4)CC3c3ccc(F)cc3)c2CCN1Cc1ccccc1 (stereo not given),,5.01 µM (active)
COc1ccccc1Cn1c(CO)nc2ccccc21,2.42,
O=C(O)CC(CC(=O)N1CCOCC1)c1ccccc1 (stereo not given),4.06,
Cc1c(C)n(Cc2ccc(Cl)cc2)c2ccc(C(=O)NCCCN3CCOCC3)cc12,2.54,
O=C(NC(=S)N1CCCCC1c1cccnc1)c1ccccc1 (stereo not given),-11,
O=C(O)CC(c1ccccc1)n1cnnn1 (stereo not given),-1.31,
CCCOC1CCCN(C(=O)c2cc(COc3cncc(Cl)c3)on2)C1 (stereo not given),-16.5,
CCOc1cc(CO)ccc1OCC(=O)N1CCCCC1,3.05,
O=C(CN1C(=O)S/C(=C\c2ccccc2Cl)C1=O)NC1C=CS(=O)(=O)C1 (stereo not given),-12.7,
O=c1[nH]nc(CSCc2ccccc2Cl)[nH]1,-9.59,
CCc1ccc(S(=O)(=O)N/N=C\c2ccc([N+](=O)[O-])o2)cc1,-23.4,
CCc1ccc(S(=O)(=O)Nc2cc3c(cc2N2CCCCC2)n(C)c(=O)c(=O)n3C)cc1,,2.82 µM (active)
O=C(CC1N=C2c3ccccc3N=C(SCc3ccccc3Cl)N2C1=O)NCc1ccco1 (stereo not given),8.45,
COc1cccc(-c2nc(CS(=O)CC(=O)NCc3ccc(F)cc3)c(C)o2)c1 (stereo not given),6.23,
Cc1ccc(SCC(=O)c2sc(-c3ccccc3)nc2C)cc1,-13.1,
COCCCNc1nc2c(-c3cccc(C)c3)nnn2c2ccc(Cl)cc12,-31.8,
COc1ccc(CCc2nc(-c3cccs3)no2)cc1,-25.1,
COc1cnc(-c2ccccn2)nc1Oc1ccc(C(C)(C)C)cc1,-1.08,
Cc1cccc(-n2ncc(Cl)c(Cl)c2=O)c1,-6.42,
Cc1nc2c(c(=O)n1Cc1ccco1)c1nc3ccccc3nc1n2Cc1ccccc1,3.74,
CN(C)S(=O)(=O)N1CCC(Oc2cccc(C(=O)NCCCC3CCCC3)c2)CC1,-0.22,
O=C(Cc1cc(=O)[nH][nH]1)N/N=C/c1ccccc1[N+](=O)[O-],,8.91 µM (active)

SMILES,"activity, positive = more growth [%]",Potency
CN(C)c1ccc(/C=C/C(=O)c2ccc(O)cc2)cc1[N+](=O)[O-],1.82,
COc1ccc(C(=O)/C=C/c2cccnc2)c(OC)c1,-15.2,
CCN(CC(=O)Nc1ccc(C)c(S(=O)(=O)N(C)C)c1)Cc1ccccc1,-2.09,
O=C(CSc1nc2ccccc2c(=O)[nH]1)Nc1nc(-c2ccc(Br)cc2)cs1,13.7,
CCOC(=O)CC1(NC(=O)c2cc(COc3cncc(Cl)c3)on2)CCCCC1,-17.2,
COc1ccc(NC(=O)CN2CCN(S(=O)(=O)c3ccc(F)cc3)CC2)cc1Cl,-4.2,
O=[N+]([O-])c1ccc(NC(=S)N2CCN(c3ccccn3)CC2)cc1,-11.2,
CC(C(=O)O)N1C(=O)c2cccc3cccc1c23 (stereo not given),,14.1 µM (active)
COc1cccc(OCc2cc(C(=O)N3CCN(C(=O)c4ccco4)CC3)no2)c1,-6.93,
CCC(NC(=O)c1cc(COc2ccc(F)c(F)c2)on1)c1ccncc1 (stereo not given),-3.92,
COCCN1C(=O)N(c2ccc(Cl)cc2)C(=O)C1CC(=O)Nc1cc(OC)cc(OC)c1 (stereo not given),-4.12,
COc1cccc(CN(C)CC(O)COC(c2ccccc2)c2ccccc2C)c1 (stereo not given),2.51,
COC(=O)C1=C(C)N=C2SC(C)C(=O)N2C1/C=C/c1ccccc1 (stereo not given),,11.2 µM (active)
Cc1cc(C)c(SCCc2ccncc2)c(C)c1,-40.4,
Cc1ccc(O)c(/C=N/NC(=O)COc2ccc3c(C)cc(=O)oc3c2)c1,1.86,
Cc1ccsc1/C=N/NC(=O)Cc1cc(=O)[nH][nH]1,14.1,
CCCN1CCn2c3c(c4cc(Br)ccc42)CCCC31 (stereo not given),-7.34,
Clc1cccc(N=C2NN=C(c3ccc4c(c3)OCCO4)CS2)c1,13.9,
COc1ccc(CNS(=O)(=O)c2ccc(NC(=O)N3CCCCC3)cc2)cc1,1.64,
Cn1c(Cc2cccs2)nnc1SCC(=O)Nc1ccccc1,11.6,
CCc1ccccc1S(=O)(=O)Cc1ccc(C(=O)NCCc2ccccc2)o1,5.46,
CN(CC(=O)Nc1ccc(F)cc1)C(=O)c1ccc(-c2ccc(Cl)cc2)o1,-54,

SMILES,"activity, positive = more growth [%]",Potency
O=S(=O)(NCc1ccc(Cl)cc1Cl)c1cccs1,-58.9,
COc1ccc(S(=O)(=O)Nc2c(C)n(C)n(-c3ccccc3)c2=O)cc1,,3.98 µM (active)
O=C(Nc1ccc(S(=O)(=O)N2CCCCCC2)cc1)c1c(F)cccc1F,-18.2,
CC(C)(C)c1ccc(SCCc2ccncc2)cc1,-39.6,
CCCn1c(=N)n(CC(=O)c2ccc(Cl)c(Cl)c2)c2ccccc21,-0.19,
CCc1ccc(OCC2c3cc(OC)c(OC)cc3CCN2C(C)=O)cc1 (stereo not given),5.89,
N#Cc1c(-c2cccs2)nc(SCC(=O)c2ccc(Br)cc2)[nH]c1=O,,3.16 µM (active)
CCc1cccc(CC)c1NC(=S)NCc1ccc2[nH]c(C)cc2c1,18.4,
CCOC(=O)CC1COCCN1C(=O)c1cc(COc2ccc(F)c(F)c2)on1 (stereo not given),-7.11,
CNC(=O)c1sc(Nc2ccc(OCc3ccccc3)cc2)nc1C,-6.93,
C/C=C/C(=O)Nc1nnc(C(C)C)s1,-1.95,
COc1ccc(C(=O)NC(=S)N2CCCCC2c2cccnc2)cc1OC (stereo not given),-12,
CN(c1ccc(O)cc1)c1nc(-c2cccnc2)cs1,-47.4,
COCCCn1c2nc3ccccc3nc2c2c(=O)n(Cc3ccc(Cl)cc3)c(C)nc21,-0.53,
Cc1cccc([C@@H]2[C@@H]3C(=O)N(Cc4ccccc4)C(=O)[C@@H]3[C@]3(C)C(=O)N(c4ccc(Br)cc4)C(=O)N23)c1,,11.2 µM (active)
COc1ccc(-n2c(C)cc(C(=O)CSc3nnc(-c4cccs4)o3)c2C)cc1,,11.2 µM (active)
Cc1cccc(N2C(=O)N3[C@H](c4ccc(F)cc4)[C@@H]4C(=O)N(C5CCCCC5)C(=O)[C@@H]4[C@]3(Cc3ccccc3)C2=O)c1,4.58,
C1=C(N2CCOCC2)/C(=C/c2nc3ccccc3[nH]2)CC1,,3.98 µM (active)
Cc1cccc(NC(=S)NCCc2ccc(Cl)cc2)c1C,-49.7,
COc1ccc(NCCc2ccccn2)cc1,-5.94,
O=C(N/N=C/c1ccccc1O)C1CCCC1,-10.7,
